The results in this text go back to PubChem BioAssay AID1259418 (Broad Institute, 2018).

The whole screen tested about 3,400 compounds, of which about 840 (25%) were called active. Another 11% or so got no clear call; they are omitted.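 The calls were made as follows: active = fitted half-maximal concentration of signal decrease at or below twice the sample's top tested concentration; inconclusive = flat curve between -70 and -30 percent, or poor fit; inactive = flat within 30 percent, signal rise, or potency above limit.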 The list is a sample of the results. Measured potencies and affinities stand elsewhere.

The nature of this assay: T. gondii growth inhibition with IFN-gamma, dose response, cell-based, ME49Luc, HeLa, luciferase, 72 h (AID 1259418). Particulars: T. gondii ME49Luc in IFN-y HeLa, active compounds read low, -100% = high-dose IFN-γ control wells; at 19.5 µM unless noted.
`COC(=O)c1ccccc1NC(=O)Nc1ccc(-c2nc(-c3ccc(C)cc3C)co2)cc1`: the max activity is 13.8% [at 0.16 µM] (inactive).

Consider `CSCc1noc(CN2CCCC3(C2)CN(C)C(=O)O3)n1` (stereo not given), for which the max activity was 41.2% (inactive).

For the compound `COc1cc(OC)cc(-c2noc(-c3nnn(Cc4nc(-c5ccccc5OC)oc4C)c3C)n2)c1`, the max activity is 6.32% [at 0.68 µM] (inactive).

`CCOc1ccc(-c2nc(CN3CCN(C(=O)Nc4ccc(C)c(F)c4)CC3)c(C)o2)cc1`: the max activity is 15% (inactive).

With `Cc1ccc(-c2nc(CN3CCN(C(=O)Nc4cc(C)cc(C)c4)CC3)c(C)o2)cc1`, the max activity was 9.49% [at 2.6 µM] (inactive).

In the case of `CCOc1ccc(-c2nc(CN3CCN(C(=O)Nc4ccc(C)c(C)c4)CC3)c(C)o2)cc1`, the max activity was 14.4% [at 0.35 µM] (inactive).

Turning to `Cc1ccc(-c2nc(CN3CCN(C(=O)Nc4cc(Cl)ccc4C)CC3)c(C)o2)cc1`, the max activity was 11.2% [at 10 µM] (inactive).

Regarding `CCOC(=O)CSC1=Nc2ccccc2C2=NC(CCC(=O)NCc3ccccc3OC)C(=O)N12` (stereo not given), the max activity is 28.4% [at 1.35 µM] (inactive).

In the case of `CC(C)N1CCC2(CC1)CC(COCC1CC1)N(c1ncccn1)C2` (stereo not given), the max activity is 22.4% (inactive).

As for `O=C(CCC1CCCC1)N1CCC2(CC1)Nc1cc(F)ccc1-n1cccc12`, the max activity was 4.37% (inactive).

Turning to `CC(C)[C@H](CO)Nc1nc(Nc2ccc(C(=O)O)c(Cl)c2)c2ncn(C(C)C)c2n1`, the max activity was 10.1% [at 10 µM] (inactive).

Consider `Cc1nc(-c2ccc(F)cc2)sc1-c1ccc(SCc2ccc(Br)cc2)nn1`, for which the max activity is 10.9% [at 1.35 µM] (inactive).

In the case of `COCC(=O)N1CCC2(CC1)Nc1ccc(C)c(C)c1-n1cccc12`, the max activity is 4.86% [at 10 µM] (inactive).

As for `CCc1nc(OCC(=O)Nc2ccc(Cl)c(C(F)(F)F)c2)c2ccccc2n1`, the max activity is 33.2% [at 2.6 µM] (inactive).

Consider `CN(C)CCN1CCOCC2(CCCN(C(=O)c3ccc4cc[nH]c4c3)C2)C1` (stereo not given), for which the max activity is 32.3% (inactive).

On to `Cc1cc(N2CCOCC2)nc2ccc(NC(=O)c3cc4ccccc4[nH]3)cc12`, for which the max activity was 9.53% [at 0.16 µM] (inactive).

Turning to `COc1ccc(NC(=O)N2CCN(Cc3nc(-c4ccccc4C)oc3C)CC2)cc1`, the max activity is 6.09% [at 0.16 µM] (inactive).

In the case of `O=C(NC1CCC12CCN(Cc1ccoc1)CC2)c1cnccn1` (stereo not given), the max activity was 54.2% (inactive).

As for `Cc1cc(C)c2c(=O)n(Cc3nc(-c4ccccc4)oc3C)c(=O)n(-c3ccccc3)c2n1`, the max activity was 11.1% [at 0.35 µM] (inactive).

Take `Cc1cc(C)c2c(=O)n(Cc3nc(-c4ccc(Cl)cc4)oc3C)c(=O)n(-c3ccccc3)c2n1`: the max activity was -16.5% (inactive).

For the compound `O=C(NC1CCCC1)[C@H]1[C@H](CO)[C@H]2Cn3c(ccc(C4=CCCCC4)c3=O)[C@@H]1N2CC1CC1`, the max activity was 28.5% [at 10 µM] (inactive).

As to `COc1ccccc1-c1nc(CSc2nc3c(c(=O)[nH]2)CN(Cc2ccccc2)CC3)c(C)o1`, the max activity was 31.5% (inactive).

Regarding `COCC1CN(C(=O)Cc2ccsc2)Cc2nccn2C1` (stereo not given), the max activity is 35.1% (inactive).

With `CCCCc1ccc(Nc2ncnc3c2cnn3-c2cccc(C)c2)cc1`, the max activity is 13.1% [at 5 µM] (inactive).

As to `COCCCNc1ncnc2c1cnn2-c1ccc(C)cc1C`, the max activity is 11.9% [at 0.16 µM] (inactive).

Turning to `Cc1ccc(-n2ncc3c(NC(C)(C)C)ncnc32)c(C)c1`, the max activity is 53.9% (inactive).

Regarding `Cc1ccc(Nc2ncnc3c2cnn3-c2ccc(C)cc2C)cc1`, the max activity is 16.5% [at 1.35 µM] (inactive).

On to `CCOc1ccc(-c2nc3c(s2)CN(C(=O)Nc2ccccc2CC)CC3)cc1`, for which the max activity was 124% (inactive).

With `Cc1oc(-c2cccc(Cl)c2)nc1CN1CCc2c(sc3c2CCCC3)C1c1ccccc1` (stereo not given), the max activity was 20.4% (inactive).

As to `COc1ccc(N2CC(NC(=O)C(=O)c3c(C)[nH]c4ccccc34)CC2=O)cc1` (stereo not given), the max activity was 15.6% [at 2.6 µM] (inactive).

In the case of `COc1ccc(CC(=O)N2CCC[C@@H]2C(=O)NCCc2csc(-c3ccccc3)n2)cc1Cl`, the max activity is 18.7% [at 5 µM] (inactive).

As to `Cc1nc(-c2ccc(F)cc2)sc1-c1ccc(SCc2cccc(F)c2)nn1`, the max activity was 25.1% (inactive).

Turning to `CC(C)c1ccc(S(=O)(=O)N2CCC3(CC2)NCCN=C3NCc2ccccc2)cc1`, the max activity was -31.9% (inactive).

On to `CC(C)c1ccc(S(=O)(=O)N2CCC3(CC2)NCCN=C3NCc2cccc(F)c2)cc1`, for which the max activity is -18.4% (inactive).

With `COc1ccc(C2=NC3(CCN(CC(=O)Nc4ccccc4F)CC3)NC2=O)cc1`, the max activity was -25.6% [at 0.35 µM] (inactive).

For the compound `Cn1nnc2c(NCCc3c[nH]c4ccccc34)ncnc21`, the max activity was 6.96% [at 0.35 µM] (inactive).

Turning to `CCc1c(C)sc2c1CCN(Cc1nc(-c3ccc(OC)cc3)oc1C)C2c1ccccc1` (stereo not given), the max activity is 15.1% [at 5 µM] (inactive).

For `N#Cc1cccc(-c2ccc(C3[C@@H]4CN(C(=O)Nc5ccc(C(F)(F)F)cc5)C[C@H]3N4)cc2)c1` (stereo not given in full), the max activity is 16.9% [at 10 µM] (inactive).

Take `Clc1cccc(CSc2nc(NC3CCCCC3)c3ccccc3n2)c1`: the max activity is 11% [at 10 µM] (inactive).

`CCc1onc(C)c1C1CCCN1Cc1cn(C)c2ccc(OC)cc12` (stereo not given): the max activity was 9.05% [at 0.68 µM] (inactive).

For `Fc1ccc(CNc2nc(-c3ccc(Cl)cc3)nc3ccccc23)cc1`, the max activity was 7.26% (inactive).

As to `CCc1ccc(CNc2nc(-c3ccc(Cl)cc3)nc3ccccc23)cc1`, the max activity was 24.5% (inactive).

Consider `COc1ccc(-c2nc(NCCc3ccc(C)cc3)c3ccccc3n2)cc1`, for which the max activity was 14.1% [at 0.16 µM] (inactive).

Take `COc1ccc(-c2nc(NCc3ccc(Cl)cc3)c3ccccc3n2)cc1`: the max activity is -9.43% [at 0.35 µM] (inactive).

For `COc1ccc(-c2nc(NCc3ccc4c(c3)OCO4)c3ccccc3n2)cc1`, the max activity is -12% [at 1.35 µM] (inactive).

As to `COc1ccc(-c2nc(NCCc3ccc(Cl)cc3)c3ccccc3n2)cc1`, the max activity is 25.9% [at 0.16 µM] (inactive).

`CCC(C(=O)N1CSC[C@@H]1C(=O)NCCc1csc(-c2ccccc2)n1)c1ccccc1` (stereo not given in full): the max activity was 16.6% [at 5 µM] (inactive).

For `COc1cccc(-c2nc3c(s2)CN(C(=O)Nc2ccccc2C)CC3)c1`, the max activity was 59.1% (inactive).

For the compound `CCCCOCCOCCOCc1cc2c(cc1CCC)OCO2`, the max activity was 17.6% (inactive).

Consider `COc1ccc(-c2nc(Nc3cccc(C)c3)c3ccccc3n2)cc1`, for which the max activity is -18.2% [at 0.16 µM] (inactive).

As for `CCc1nc(OCC(=O)NCc2ccc(OC)cc2)c2ccccc2n1`, the max activity is 25.3% (inactive).

With `O=C(Cc1cccnc1)N1CC(=O)N2[C@H](CO)[C@H](c3ccc(/C=C/c4ccccc4)cc3)[C@@H]2C1`, the max activity is 20.1% [at 10 µM] (inactive).

Turning to `C/C=C/c1ccc([C@H]2[C@H](CO)N3C(=O)CN(C(=O)NC4CCCCC4)C[C@@H]23)cc1`, the max activity was 19.7% (inactive).

On to `CC(C)C#Cc1ccc([C@@H]2[C@@H](CO)N3C(=O)CN(C(=O)NC4CCCC4)C[C@H]23)cc1`, for which the max activity was 19% [at 10 µM] (inactive).

As for `O=C(Cc1cccnc1)N1CC(=O)N2[C@H](CO)[C@@H](c3ccc(/C=C/c4ccccc4)cc3)[C@H]2C1`, the max activity is 9.82% [at 10 µM] (inactive).

Consider `CCc1ccc2c(c1)cc(S(=O)(=O)c1ccccc1)c(=O)n2CC(=O)NCCC1=CCCCC1`, for which the max activity was -4.67% [at 2.6 µM] (inactive).

On to `Cc1nc(OCC(=O)NCc2ccc(F)cc2)c2ccccc2n1`, for which the max activity was 25% [at 10 µM] (inactive).

In the case of `CCc1nc(OCC(=O)Nc2ccc(OC)cc2)c2ccccc2n1`, the max activity was -14.2% (inactive).

For the compound `CC(=O)N1CCN(C(C)C)C(c2nnc3ccc(C(=O)N4CCCC4)cn23)C1` (stereo not given), the max activity was 43.3% (inactive).

For `COc1ccc(-c2ccc([C@@H]3[C@@H](CO)N4C(=O)CN(Cc5ccccc5)C[C@H]34)cc2)cc1`, the max activity was 18% [at 10 µM] (inactive).

Turning to `COc1ccc(-c2ccc([C@@H]3[C@@H](CO)N4C(=O)CN(Cc5ccccc5)C[C@@H]34)cc2)cc1`, the max activity was 9.38% [at 5 µM] (inactive).

Take `COCC(=O)N1CC(=O)N2[C@H](CO)[C@@H](c3ccc(-c4ccncc4)cc3)[C@H]2C1`: the max activity is 45.2% (inactive).

Consider `COCC(=O)N1CC(=O)N2[C@H](CO)[C@@H](c3ccc(-c4ccccc4F)cc3)[C@H]2C1`, for which the max activity was 43.4% (inactive).

For `Cc1ccc(CNC(=O)Cn2c(=O)c(S(=O)(=O)c3ccccc3)cc3ccccc32)cc1`, the max activity was 11% [at 0.16 µM] (inactive).

As for `Cc1ccc2[nH]c(C(=O)N3CCN(c4ccccn4)CC3)c(NC(=O)c3ccc(Cl)cc3)c2c1`, the max activity is 30.8% [at 10 µM] (inactive).

With `COCC(=O)Nc1ccc(-c2nc(-c3ccc(C)cc3C)co2)cc1`, the max activity was 13.9% [at 0.16 µM] (inactive).

For `O=C(c1ccccc1F)N1CCC2(CC1)Nc1cc(F)ccc1-n1cccc12`, the max activity was -7.85% [at 2.6 µM] (inactive).

As to `CCCCC(=O)Nc1ccc(-c2nc(-c3ccccc3)co2)cc1`, the max activity was 9.5% [at 10 µM] (inactive).

With `COCCCN1CCc2nc(SCc3nc(-c4ccc(OC)cc4)oc3C)[nH]c(=O)c2C1`, the max activity was 25.5% [at 0.16 µM] (inactive).

Turning to `Cc1nc(CCNC(=O)C2CCN(S(=O)(=O)c3ccc(F)c(Cl)c3)CC2)cs1`, the max activity was 8.69% [at 5 µM] (inactive).

As for `Cc1ccc(-c2coc(-c3ccc(NC(=O)Nc4cccc(Cl)c4)cc3)n2)cc1`, the max activity was 13.6% [at 2.6 µM] (inactive).

As to `COc1ccc(-c2cc(C(=O)Nc3ccc4c(c3)CCC(=O)N4)c3ccccc3n2)cc1`, the max activity is 13.4% [at 5 µM] (inactive).

Regarding `Cc1oc(-c2ccccc2)nc1Cn1nnc(-c2nc(-c3cccc(Cl)c3)no2)c1C`, the max activity is -9.25% [at 5 µM] (inactive).

As to `COc1ccc2[nH]cc(CCNC(=O)c3sc4ncnc(N(C)C5CCCCC5)c4c3C)c2c1`, the max activity is 9.31% [at 5 µM] (inactive).

`Cc1ccc(-c2coc(-c3ccc(NC(=O)Nc4ccc(F)cc4F)cc3)n2)c(C)c1`: the max activity is 9.31% [at 0.68 µM] (inactive).
